Activity calls are given as the source filed them. The calls were made as follows: active = hit-call score of the fitted dose curve at least 0.9, where 1 is the maximum; inactive = score below 0.9.
target: Estrogen receptor (Homo sapiens) (UniProt P03372); assay: OT_ERa_GFPERaERE_0480: Odyssey Thera (OT) 8-hour HeLa Transcription Induction Assay for Estrogen Receptor (AID 2283381)
Experimental: OT_ERa_GFPERaERE_0480 is a cell-based, single-readout assay that uses HeLa, a human cervix cell line, with measurements taken at 8 hours after chemical dosing in a 384-well plate.OT_ERa_GFPERaERE_0480 is one of one assay component(s) measured or calculated from the OT_ERa_GFPERaERE_0480 assay. It is designed to make measurements of fluorescent protein induction, a form of inducible reporter, as detected with optical microscopy: fluorescence microscopy signals by Microscopy technology.Data from the assay component OT_ERa_GFPERaERE_0480 was analyzed into 1 assay endpoint. This assay endpoint, OT_ERa_EREGFP_0480, was analyzed in the positive analysis fitting direction relative to DMSO as the negative control and baseline of activity. Using a type of inducible reporter, measures of receptor for gain-of-signal activity can be used to understand the reporter gene at the pathway-level as they relate to the gene ESR1. Furthermore, this assay endpoint can be referred to as a primary readout, because the performed assay has only produced 1 assay endpoint. To generalize the intended target to other relatable targets, this assay endpoint is annotated to the nuclear receptor intended target family, where the subfamily is steroidal.
All assay endpoints are quantified using high content image analysis algorithms.

Estrogen receptor (Homo sapiens), sequence (P03372 whole entry, looked up): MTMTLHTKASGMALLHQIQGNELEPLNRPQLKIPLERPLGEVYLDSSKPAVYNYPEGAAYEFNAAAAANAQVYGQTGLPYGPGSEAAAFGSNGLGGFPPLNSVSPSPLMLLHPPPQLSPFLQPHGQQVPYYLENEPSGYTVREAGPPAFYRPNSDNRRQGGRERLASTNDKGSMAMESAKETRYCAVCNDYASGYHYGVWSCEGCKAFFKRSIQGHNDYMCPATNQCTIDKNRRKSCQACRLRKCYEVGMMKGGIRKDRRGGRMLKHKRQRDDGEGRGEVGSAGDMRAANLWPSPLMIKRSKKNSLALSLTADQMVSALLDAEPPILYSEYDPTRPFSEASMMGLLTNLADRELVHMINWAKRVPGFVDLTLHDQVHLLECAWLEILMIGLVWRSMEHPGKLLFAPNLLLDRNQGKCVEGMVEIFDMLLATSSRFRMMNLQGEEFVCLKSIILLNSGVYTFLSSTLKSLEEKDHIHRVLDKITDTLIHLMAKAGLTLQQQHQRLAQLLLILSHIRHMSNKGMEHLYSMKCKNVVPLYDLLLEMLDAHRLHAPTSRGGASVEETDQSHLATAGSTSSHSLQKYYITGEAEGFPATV

Structure (SMILES)	outcome
COc1cc(Cl)c(OC)cc1Cl	inactive
COC(=O)N(C(=O)N1CO[C@@]2(C(=O)OC)Cc3cc(Cl)ccc3C2=N1)c1ccc(OC(F)(F)F)cc1	inactive
Nc1c(Cl)c(Cl)nc(C(=O)O)c1Cl	inactive
CNC(=O)N(C)c1nnc(C(C)(C)C)s1	inactive
CC(C)N1C(=O)c2ccccc2NS1(=O)=O	inactive
CCCC(=NOCC)C1=C(O)CC(CC(C)SCC)CC1=O (stereo not given)	inactive
CCN(CC)C(=O)C(C)Oc1cccc2ccccc12 (stereo not given)	inactive
Cn1c(-c2ccccc2)cc(-c2ccccc2)[n+]1C	inactive
CSC(=O)c1c(C(F)F)nc(C(F)(F)F)c(C(=O)SC)c1CC(C)C	inactive
CC1(C)C(C(=O)OC(C#N)c2cccc(Oc3ccccc3)c2)C1(C)C (stereo not given)	inactive
C=C(C)CN(CC)c1c([N+](=O)[O-])cc(C(F)(F)F)cc1[N+](=O)[O-]	inactive
CC(C)NC(=O)N1CC(=O)N(c2cc(Cl)cc(Cl)c2)C1=O	inactive
CC(C)Nc1nc(Cl)nc(NC(C)C)n1	inactive
COP(=S)(OC)Oc1ccc([N+](=O)[O-])c(C)c1	inactive
CC1(C)CCC(=Cc2ccc(Cl)cc2)C1(O)Cn1cncn1 (stereo not given)	inactive
CCOP(=S)(OCC)Oc1nc(Cl)n(C(C)C)n1	inactive
O=C1C2CC=CCC2C(=O)N1SC(Cl)(Cl)Cl (stereo not given)	inactive
CCOP(=O)(OCC)Oc1nc(Cl)c(Cl)cc1Cl	inactive
OC(c1ccc(Cl)cc1)(c1ccc(Cl)cc1)C(Cl)(Cl)Cl	inactive
CCNP(=S)(OC)O/C(C)=C/C(=O)OC(C)C (stereo not given)	inactive

Structure (SMILES)	outcome
CCOc1nc(F)cc2nc(S(=O)(=O)Nc3c(Cl)cccc3Cl)nn12	inactive
COCc1cnc(C2=NC(C)(C(C)C)C(=O)N2)c(C(=O)O)c1 (stereo not given)	inactive
Cc1nc(N(C)C)nc(OC(=O)N(C)C)c1C	inactive
CCSC(=O)N1CCCCCC1	inactive
O=C(O)c1c(Cl)ccc2cc(Cl)cnc12	inactive
CCC(C)n1c(=O)[nH]c(C)c(Br)c1=O (stereo not given)	inactive
CCOc1nc(C(Cl)(Cl)Cl)ns1	inactive
CNC(=O)Oc1cccc2ccccc12	inactive
Cc1cnc(C2=NC(C)(C(C)C)C(=O)N2)c(C(=O)O)c1 (stereo not given)	inactive
CS(=O)(=O)c1cc(C(F)(F)F)ccc1C(=O)c1cnoc1C1CC1	inactive
Clc1nc(Cl)nc(Nc2ccccc2Cl)n1	inactive
Cc1ccc(N=CN(C)C=Nc2ccc(C)cc2C)c(C)c1	inactive
O=c1n(Cl)c(=O)n(Cl)c(=O)n1Cl	inactive
COP(=S)(OC)SCn1nnc2ccccc2c1=O	inactive
CO/N=C(/C1=NOCCO1)c1ccccc1Oc1ncnc(Oc2ccccc2Cl)c1F	inactive
CS(=O)(=O)c1ccc(C(=O)C2C(=O)CCCC2=O)c([N+](=O)[O-])c1	inactive
CC(C)(C)C(=O)C(Oc1ccc(Cl)cc1)n1cncn1 (stereo not given)	inactive
COC(=O)c1c(C(F)F)nc(C(F)(F)F)c(C2=NCCS2)c1CC(C)C	inactive
O=P(O)(O)CCCl	inactive
C=CCOC(=O)C(C)(C)OC(=O)c1cc(-n2c(=O)cc(C(F)(F)F)n(C)c2=O)ccc1Cl	inactive

Source: PubChem BioAssay (EPA / NIEHS)
